DT40 TDP1 no CPT – qHTS for Inhibitors of human tyrosyl-DNA phosphodiesterase 1 (TDP1): qHTS in cells in absence of CPT. Potency, µM (top dose mostly 46.2 µM), for the others: at the top dose activity change, negative = growth inhibition, actives largely listed as inhibitors. DT40 Tdp1-/- hTDP1 cells, no CPT, ATP luminescence, 48 h. 420,000 tested, 15% active; note: potency is the fitted concentration of half-maximal effect; % is set by controls: 0 for no effect and ±100 for the full control effect; nearly all actives have a fitted effect of over 55% in size
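Chicken DT40 Tdp1-/- cells stably complemented with human TDP1 were seeded at 400 cells/well with DMSO in place of 20 nM camptothecin. After compound pinning, cells grew at least 48 hr at 37 °C; viability read by CellTiter-Glo luminescence.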
IL-1B inflam inh – inhibitors of inflammasome signaling (IL-1 beta secretion); 360,000 tested, 4.7% active; activity change, % at 57.5 µM; AID 743279; THP-1 LPS/ATP IL-1B secretion, AlphaLISA, 16 h; active compounds read low; in the data active = activity change below about -50%; inconclusive = mostly about -30% to -49%; note: % is set by controls: 0 for no effect and ±100 for the full control effect
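Secreted IL-1B measured by AlphaLISA bead assay after 16 h compound exposure of THP-1 cells; compounds (final up to 57.5 uM) added 1 h before LPS (250 ng/mL) and ATP (1.25 mM) stimulation; lower signal means less secretion.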
HepG2 tox – counter-screen for TGF-b inhibitors: cytotoxicity in HepG2 cells; HepG2 CAGA-GFP viability, ATP luminescence, 18 h; Potency, µM (series often up to 46.1 µM), for inactives: top-dose activity change, negative = cytotoxicity, usual class: cytotoxic; 410,000 tested, 0.76% active; AID 588856; note: potency is the fitted concentration of half-maximal effect
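HepG2 CAGA-GFP cells (1000/well, DMEM with 1% FBS) received compound, then TGF-beta at 500 pg/mL final, and were incubated 18 hours at 37 degrees C. Viability was read by CellTiter-Glo luminescence. Media-only wells were set as complete cell-killing and DMSO as no toxicity.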
DT40 TDP1 CPT – growth inhibition of DT40 Tdp1-/-;hTDP1 cells with camptothecin (screen for TDP1 inhibitors) | 420,000 tested, 12% active | chicken DT40 Tdp1-/-;hTDP1 cells + 20 nM CPT, ATP luminescence, 48 h | Potency, µM (titrated, usually from 46.2 µM), for inactives: at the highest dose activity change, negative = growth inhibition, hits mostly inhibitors; note: potency is the fitted concentration of half-maximal effect; % is set by controls: 0 for no effect and ±100 for the full control effect; nearly all actives have a fitted effect of over 55% in size
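Chicken DT40 Tdp1-/- cells complemented with human TDP1, 400 cells/well, exposed to compounds plus 20 nM camptothecin for at least 48 h at 37 C; viability read as ATP content by CellTiter-Glo luminescence.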
TDP1 block – blocks human tyrosyl-DNA phosphodiesterase 1; Potency, µM (series often up to 130 µM), for the others: top-dose activity change, negative = inhibition, hits mostly inhibitors; Q9NUW8; 350,000 tested, 0.28% active; AID 485290; recombinant TDP1, AlphaScreen DNA substrate cleavage; note: potency is the fitted concentration of half-maximal effect; % is set by controls: 0 for no effect and ±100 for the full control effect; nearly all actives have a fitted effect of over 40% in size
Target sequence (Q9NUW8 whole entry, looked up): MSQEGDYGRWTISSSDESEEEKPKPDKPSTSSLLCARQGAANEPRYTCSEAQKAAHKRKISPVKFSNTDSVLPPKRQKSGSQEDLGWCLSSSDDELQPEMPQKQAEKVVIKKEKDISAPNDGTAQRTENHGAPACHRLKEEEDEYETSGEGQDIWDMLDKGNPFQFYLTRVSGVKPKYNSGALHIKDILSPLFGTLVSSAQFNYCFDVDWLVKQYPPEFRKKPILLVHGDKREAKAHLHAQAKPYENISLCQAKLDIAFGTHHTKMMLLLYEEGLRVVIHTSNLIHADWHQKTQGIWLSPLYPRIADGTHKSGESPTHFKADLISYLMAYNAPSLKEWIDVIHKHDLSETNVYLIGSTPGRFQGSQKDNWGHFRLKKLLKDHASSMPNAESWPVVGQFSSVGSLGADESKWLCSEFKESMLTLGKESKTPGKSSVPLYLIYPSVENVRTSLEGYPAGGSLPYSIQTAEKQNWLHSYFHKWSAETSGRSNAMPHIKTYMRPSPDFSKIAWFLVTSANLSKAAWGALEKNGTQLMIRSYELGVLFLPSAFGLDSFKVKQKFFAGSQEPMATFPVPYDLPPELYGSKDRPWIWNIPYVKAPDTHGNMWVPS
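Recombinant E. coli-expressed Tdp1 (1 nM) preincubated with compound 15 min at RT, then 5'-biotin/3'-phosphotyrosine-FITC DNA substrate (15 nM) added for 5 min. AlphaScreen beads (10 ug/ml) added, 10 min RT; tyrosine-FITC cleavage read as signal loss.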
TGFb SMAD3 inh – inhibitors of TGF-b signaling | HepG2 CAGA-GFP TGF-b/SMAD3 reporter, GFP fluorescence, 18 h; TGF-beta stimulated, 500 pg/mL final | Potency, µM (series often up to 46.1 µM), for the others: at the top dose activity, negative = inhibition, most hits filed as inhibitors | 410,000 tested, 1.2% active | AID 588855; note: potency is the fitted concentration of half-maximal effect; % is set by controls: 0 for no effect and ±100 for the full control effect; nearly all actives have a fitted effect of over 65% in size
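TGF-beta reporter screen: HEPG2 CAGA-GFP, 1% FBS, 500 pg/mL TGF-beta final, 18 h; per-cell GFP summed per well; curves fitted and categorized by class.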
Starred values were filed as active, the others as inactive; ? = inconclusive; · = not tested or not shown; [ ] = remark or other dose. In the library only some 19% were active in any assay of this set; here they are far more common. Unless noted, calls come from the whole dose curve; as a rule, active = well fitted curve in the direction sought with a large enough effect; inconclusive = small, poorly fitted or top-dose-only effect, or another doubt; inactive = no such curve, though single readings can be large; an effect the other way counts as inactive or inconclusive.

SMILES	DT40 TDP1 no CPT	IL-1B inflam inh	HepG2 tox	DT40 TDP1 CPT	TDP1 block	TGFb SMAD3 inh
CCOCCN1CCN(c2c(CC)c(C)nc3cc(-c4cc(OC)cc(OC)c4)nn23)CC1	15µM*	?	-11%	21µM*	2%	4%
C=CCN1C(=O)C(CC(=O)Nc2ccc(OCC)cc2)N(Cc2ccccn2)C1=S (centres undefined)	?	-15	-45%	-7%	4%	-4%
CCc1ccc(S(=O)(=O)c2cn(C)c3cc(N4CCCCC4C)c(F)cc3c2=O)cc1 (centres undefined)	15µM*	·	-5%	?	1%	15%
O=C(Nc1ccc(S(=O)(=O)N2CCCCCC2)cc1)c1cc(=O)c2ccccc2o1	?	·	2%	?	9%	?
COc1cc(C)c(S(=O)(=O)NCCCn2ccnc2)cc1C	18µM*	32	-29%	15µM*	5%	-3%
CCOc1ccccc1N(CC(=O)Nc1ccc(OC)c(Cl)c1)S(=O)(=O)c1ccccc1	·	·	-16%	·	-5%	1%
S=c1nc(-c2ccccc2)oc2c1CCCC2	26µM*	14	5%	?	-8%	13%
COc1ccc(-n2ccc(-c3nn(-c4cccc(C(F)(F)F)c4)ccc3=O)n2)cc1	18µM*	-13	-1%	?	6%	-1%
COc1ccc(C(=O)NCC(c2ccc(N(C)C)cc2)N2CCCC2)c(OC)c1 (centres undefined)	13µM*	·	-31%	?	9%	?
CCCCCCCN1C2=NCCCN2c2ccccc21	2.3µM*	-72*	-38%	2.6µM*	-4%	?
CC(=O)c1ccc(F)c(-c2cc(C)cc3c2OC(CNC(=O)C2CCCCN2C)C3)c1 (centres undefined)	?	·	·	-6%[9.04 µM]	·	·
O=C(CCc1nnc2ccc(NCc3ccco3)nn12)Nc1cccc(F)c1	4%	-5	-29%	-14%	4%	-9%
C=CCNC(=O)c1ccccc1NC(=O)Cc1ccccc1[N+](=O)[O-]	-5%	9	7%	11%	3%	-2%
Cc1ccc(C)c(N2CCN(S(=O)(=O)c3ccc4c(c3)CCCN4C(=O)C3CCC3)CC2)c1	18µM*	·	1%	16µM*	7%	-3%
O=C(C1CCN(S(=O)(=O)N2CCOCC2)CC1)N1CCN(Cc2ccccc2)CC1	2%	-7	1%	2%	-1%	-4%
O=C1CSc2nc3ccccc3n21	1%	0	-14%	-11%	-2%	-10%
CCCCN1C(=O)C(CC(=O)NCCCCc2ccccc2)CC(C(=O)N2CCCCCC2)=C1C (centres undefined)	18µM*	0	·	18µM*	·	·
COc1ccc(OCC2CN3C(CCC(C)C3c3ccc(Br)cc3)C(=O)O2)cc1 (centres undefined)	·	·	·	·	6%[21 µM]	·
COC(=O)NC(c1ccc(Cl)cc1)C(C(C)=O)C(=O)OC (centres undefined)	·	·	·	·	8%[21 µM]	·
CCOC(=O)Cn1c(C(F)(F)F)nc2nc(Cl)c(Cl)nc21	-28%	-92*	-8%	4%	·	?
CCOc1ccccc1O[C@H](c1ccccc1)[C@H]1CNCCO1	19µM*	-19	-25%	30µM*	·	2%
OC1=C(O)c2nc3cc(C(F)(F)F)ccc3nc21	?	12	-5%	1%	-1%	-1%
Cc1c(O)c(CN2CCCCC2)cc2c1oc(=O)c1ccccc12	26µM*	?	-4%	?	2%	8%

Assay outcomes: PubChem, National Center for Advancing Translational Sciences (NCATS)
